IDE exosite FP – insulin-degrading enzyme (human) exo-site inhibition | AID 1259349 | purified IDE, FL-6b probe fluorescence polarization; active compounds read low | 17,000 tested, 6.3% active | P14735 | z-score at 20 µM;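 active = z-score of -3 or lower, meaning strong loss of probe binding signal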;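 note: His-tagged human IDE residues 42-1019 made in E. coli with 30 nM FL-6b probe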
Target sequence (P14735 42-1019 limits assumed): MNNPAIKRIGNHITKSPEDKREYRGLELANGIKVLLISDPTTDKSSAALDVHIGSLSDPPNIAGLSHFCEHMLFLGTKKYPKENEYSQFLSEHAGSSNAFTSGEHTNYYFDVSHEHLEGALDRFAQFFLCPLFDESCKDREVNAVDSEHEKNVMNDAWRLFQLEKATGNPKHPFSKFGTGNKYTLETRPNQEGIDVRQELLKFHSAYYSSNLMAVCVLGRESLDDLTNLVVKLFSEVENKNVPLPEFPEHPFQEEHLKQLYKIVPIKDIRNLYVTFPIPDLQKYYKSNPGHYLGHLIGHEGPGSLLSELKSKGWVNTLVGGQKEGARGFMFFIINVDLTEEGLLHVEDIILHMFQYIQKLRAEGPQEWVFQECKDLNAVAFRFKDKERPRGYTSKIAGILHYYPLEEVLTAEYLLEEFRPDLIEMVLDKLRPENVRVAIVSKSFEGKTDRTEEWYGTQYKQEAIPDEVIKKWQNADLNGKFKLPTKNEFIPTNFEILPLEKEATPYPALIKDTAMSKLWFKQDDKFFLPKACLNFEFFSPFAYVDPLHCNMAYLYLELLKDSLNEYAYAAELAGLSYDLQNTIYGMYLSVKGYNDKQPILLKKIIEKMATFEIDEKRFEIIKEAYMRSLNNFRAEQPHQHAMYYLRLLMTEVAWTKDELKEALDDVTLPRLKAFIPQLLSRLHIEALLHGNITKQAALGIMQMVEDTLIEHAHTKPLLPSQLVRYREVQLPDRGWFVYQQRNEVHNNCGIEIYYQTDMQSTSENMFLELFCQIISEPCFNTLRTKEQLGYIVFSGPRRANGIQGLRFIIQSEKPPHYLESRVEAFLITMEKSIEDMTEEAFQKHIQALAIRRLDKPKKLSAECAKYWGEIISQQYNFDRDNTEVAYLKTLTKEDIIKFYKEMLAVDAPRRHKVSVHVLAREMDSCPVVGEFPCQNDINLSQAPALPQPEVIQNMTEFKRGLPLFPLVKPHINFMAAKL
Large screens that a line does not name were inactive; ! = not active in a repeat. This excerpt belongs to a sample that is enriched for hits.

O=C1CN(Cc2ccc(F)cc2)C[C@@H]2[C@H](c3ccc(Br)cc3)[C@H](CO)N12	none
O=C(c1ccc2c(c1)OCO2)N1CC(=O)N2[C@H](CO)[C@H](c3ccc(C#Cc4ccccc4)cc3)[C@@H]2C1	none
C[C@H](CO)N1C[C@H](C)[C@@H](CN(C)C(=O)C2CCCCC2)OCCCC[C@H](C)Oc2ccc(NS(=O)(=O)c3ccccc3)cc2C1=O	none
N#Cc1ccc(-c2ccc(C3[C@@H]4CN(C(=O)c5ccncc5)C[C@H]3N4)cc2)cc1 (stereo partly drawn)	none
COc1ccc(-c2ccc([C@H]3[C@@H](CO)N4C(=O)CN(C(=O)Cc5ccccn5)C[C@@H]34)cc2)cc1	none
CCc1nc(N2[C@H](C#N)[C@H](c3ccccc3-c3ccccc3F)[C@@H]2CO)sc1C	none
CCC(=O)N1CC(=O)N2[C@H](CO)[C@H](c3ccc(C#CC4CCCC4)cc3)[C@@H]2C1	none
O=C(CN1CCOCC1)N1CCCCN2[C@H](C1)[C@H](c1ccc(Br)cc1)[C@@H]2CO	none
O=C(NC1CCCC1)N1CCCCN2[C@H](CO)[C@@H](c3ccc(-c4cccnc4)cc3)[C@@H]2C1	none
COCc1cn(CC[C@@H]2CC[C@@H](NC(=O)Nc3c(C)noc3C)[C@H](CO)O2)nn1	none
CC(C)CN(C[C@@H]1N[C@@H](CO)[C@@H]1c1ccccc1)C(=O)CN(C)C	none
O=C(C1CCOCC1)N1CC(=O)N2[C@H](C1)[C@H](c1ccc(C#Cc3cccc(F)c3)cc1)[C@@H]2CO	IDE exosite FP -8.4
CCCNC(=O)N1CC(=O)N2[C@@H](CO)[C@@H](c3ccc(C#Cc4cccc(F)c4)cc3)[C@@H]2C1	none
O=S(=O)(c1ccc(F)cc1)N1CCCCN2[C@H](C1)[C@H](c1ccc(-c3ccccc3)cc1)[C@@H]2CO	none
N#C[C@@H]1[C@H](c2ccccc2-c2cccc(F)c2)[C@H](CO)N1C(=O)NC1CCCCC1	none
CCC(=O)N1CC(=O)N2[C@H](CO)[C@H](c3ccc(-c4ccccc4F)cc3)[C@@H]2C1	none
COc1ccc(-c2ccc([C@H]3[C@@H](CO)N4CCCCN(C(=O)NC(C)C)C[C@H]34)cc2)cc1	none
O=C(c1cccnc1)N1CC(=O)N2[C@H](CO)[C@H](c3ccc(-c4ccc(F)cc4)cc3)[C@H]2C1	none
O=C(Cc1ccccc1)N1CC(=O)N2[C@H](C1)[C@H](c1ccc(C#CCc3ccccc3)cc1)[C@@H]2CO	IDE exosite FP -3.6
O=C(Cc1ccncc1)NCC[C@H]1CC[C@H](NS(=O)(=O)c2ccccc2Cl)[C@H](CO)O1	none
O=C(Cc1ccccn1)N1CC(=O)N2[C@H](CO)[C@@H](c3ccc(C#CC4CCCCC4)cc3)[C@@H]2C1	none
Cc1cccc(-c2ccc([C@@H]3[C@H](CO)N4CCCCN(S(=O)(=O)c5cccc(C)c5)C[C@@H]34)cc2)c1	none
N#C[C@@H]1[C@@H](c2ccccc2-c2ccccc2F)[C@H](CO)N1C(=O)C1CCOCC1	none
COc1ccccc1-c1ccc([C@@H]2[C@@H](C#N)N(C(=O)C3CCOCC3)[C@H]2CO)cc1	IDE exosite FP -9.8
O=C(CN1CCOCC1)N1CCCCN2[C@H](CO)[C@@H](c3ccc(C#Cc4ccccc4)cc3)[C@H]2C1	IDE exosite FP -3.3
OC[C@@H]1[C@H](c2ccc(-c3cccnc3)cc2)[C@H]2CN(CC3CC3)CCCCN12	none
COc1cccc(C#Cc2ccc([C@H]3[C@@H](C#N)N(C(=O)C4CCC4)[C@@H]3CO)cc2)c1	none
OC[C@H]1[C@@H](c2ccc(-c3ccccc3)cc2)[C@@H]2CN(Cc3cncnc3)CCCCN12	none
CN(C[C@H]1N[C@@H](CO)[C@@H]1c1ccc(-c2cccc(F)c2)cc1)S(C)(=O)=O	none
CC(=O)NC[C@@H]1[C@@H](c2ccc(C3=CCCC3)cc2)[C@@H](CO)N1C(=O)CN(C)C	none
OC[C@H]1[C@H](c2ccc(C#Cc3ccccc3)cc2)[C@H]2CN(CC3CCOCC3)CCCCN21	none
OC[C@@H]1[C@@H](c2ccc(-c3ccc(F)cc3)cc2)[C@@H]2CN(Cc3ccccn3)CCCCN12	none
COc1cccc(C#Cc2ccc([C@H]3[C@@H](CO)N(C(=O)C4CCOCC4)[C@H]3C#N)cc2)c1	IDE exosite FP -5.09
CN1C(=O)c2cc(NS(=O)(=O)CC(F)(F)F)ccc2OC[C@H]2O[C@@H](CC(=O)Nc3cccc(F)c3)CC[C@@H]21	none
CCC(=O)N1CC2(C1)[C@H](c1ccc(-c3cccc(C)c3)cc1)[C@@H](CO)N2S(C)(=O)=O	none
C[C@H](O)C#Cc1ccc([C@@H]2[C@H]3CN(S(=O)(=O)Cc4ccccc4)CCCCN3[C@H]2CO)cc1	none
CCN(C[C@@H]1[C@H](c2ccccc2)[C@H](CO)N1C(C)=O)C(=O)c1ccccn1	none
CCCNC(=O)N1[C@@H](C#N)[C@H](c2ccccc2)[C@@H]1CO	none
O=C(NC1CCCC1)N1CCCCN2[C@H](C1)[C@@H](c1ccc(-c3cncnc3)cc1)[C@@H]2CO	none
COCCNC(=O)C[C@H]1C[C@H]2c3cc(NC(=O)CN(C)C)ccc3O[C@H]2[C@H](CO)O1	none
COc1ccc(C#Cc2ccc([C@@H]3[C@H](CO)N4CCCCN(S(=O)(=O)c5ccccc5)C[C@@H]34)cc2)cc1	none
CCS(=O)(=O)N1CC2(C1)[C@H](c1ccccc1)[C@H](CO)N2C(=O)c1ccccc1	none
CCS(=O)(=O)N1CCCCN2[C@H](CO)[C@H](c3ccc(C#Cc4ccccc4OC)cc3)[C@H]2C1	IDE exosite FP -9.2
O=C(CN1CCOCC1)N1CCCCN2[C@H](C1)[C@H](c1ccc(C#Cc3ccccc3)cc1)[C@@H]2CO	IDE exosite FP -13
COCC(=O)N1CC(=O)N2[C@H](C1)[C@@H](c1ccc(-c3ccccc3F)cc1)[C@@H]2CO	none
Cc1ccccc1S(=O)(=O)N1CCCCN2[C@H](CO)[C@@H](c3ccc(-c4cccc(F)c4)cc3)[C@H]2C1	none
O=C(Nc1cc(F)ccc1F)N1CC(=O)N2[C@H](CO)[C@@H](c3ccc(-c4ccccc4)cc3)[C@@H]2C1	none
O=C(NC1CCCC1)N1CCCCN2[C@H](CO)[C@H](c3ccc(/C=C/c4ccccc4)cc3)[C@@H]2C1	IDE exosite FP -9.7
COCC(=O)NC[C@@H]1[C@H](c2ccc(C3=CCCC3)cc2)[C@@H](CO)N1C(C)=O	none
O=C(c1cnccn1)N1C[C@@H]2N[C@H](C1)C2c1ccc(/C=C/c2ccccc2)cc1 (stereo partly drawn)	IDE exosite FP -4.2!
O=C(Nc1ccc(F)cc1)N1CC(=O)N2[C@H](CO)[C@@H](c3ccc(C#Cc4ccccc4)cc3)[C@@H]2C1	none
CCC(=O)N1CCCCN2[C@H](CO)[C@H](c3ccc(C#CCOC)cc3)[C@@H]2C1	none
Cc1noc(C)c1NC(=O)N1C[C@@H](O)COC[C@@H]2O[C@@H](CC(=O)N[C@@H]3CCN(Cc4ccccc4)C3)CC[C@H]21	none
COc1ccc(-c2ccc([C@@H]3[C@H]4CN(C(=O)c5cccnc5)CC(=O)N4[C@H]3CO)cc2)cc1	none
O=C(Nc1ccccc1)N1CCCCN2[C@@H](CO)[C@H](c3ccc(C#Cc4ccccc4)cc3)[C@@H]2C1	none
O=C(C1CC1)N1CC(=O)N2[C@@H](CO)[C@@H](c3ccc(C#Cc4cccc(F)c4)cc3)[C@@H]2C1	IDE exosite FP -4.7
C[C@H]1CN([C@@H](C)CO)C(=O)c2ccccc2-c2ccccc2CO[C@H]1CN(C)C(=O)Nc1cccc(Cl)c1Cl	none
CC(C)(O)C#Cc1ccc([C@@H]2[C@H]3CN(C(=O)c4ccc(F)cc4)CCCCN3[C@H]2CO)cc1	none
C[C@@H]1CN([C@@H](C)CO)C(=O)c2cc(N(C)C)ccc2O[C@@H](C)CCCCO[C@H]1CN(C)S(=O)(=O)c1cn(C)cn1	none
COCC(=O)N1CCCCN2[C@@H](CO)[C@@H](c3ccc(-c4ccc(OC)cc4)cc3)[C@@H]2C1	none

Screening data from PubChem BioAssay.
